Source: PubChem
HIV RNase H inh-1 = HIV-1 RT RNase H inhibitors, primary screen, biochemical, fluorescence. Gag-Pol polyprotein (Human immunodeficiency virus type 1 group M subtype B (isolate …. RT-RNase H RNA/DNA duplex cleavage. inhibition, % at 10 µM. 65,000 tested, 1.9% active; in the data active = inhibition above about 50%
RmlCD inh mix = RmlC and RmlD coupled enzyme inhibitors, primary screen, biochemical, 384-well, compound mixtures, retest | RmlC/RmlD coupled enzyme inhibition, 384-well mixture HTS | inhibition, % at 5.5 µM | 110,000 tested, 0.39% active; in the data active = inhibition above about 30%, passing the limit was not always enough
HIV RNase H inh-2 = HIV-1 RT RNase H inhibitors, retest, confirmation, biochemical | inhibition, % at 10 µM | Recombinant RT RNase H, fluorescent RNA/DNA duplex cleavage | AID 651, 2007 | 1,000 tested, 39% active | shares compounds with HIV RNase H inh-1; in the data active = inhibition above about 48%
Of the large screens only hits and unclear results are named; the others gave an inactive call (follow-up assays come after a bar, where shown). Many of the other results were omitted from the sample, so hits are more common in it than they were.

O=C1CC2(CCCC2)Oc2ccccc21	none (no result: HIV RNase H inh-1)
CCOC(=O)C(C)S(=O)(=O)c1ccc(C(F)(F)F)cn1 (stereo unspecified)	none (no result: HIV RNase H inh-1)
Cc1nc2sc3c(c2c(=O)[nH]1)CCC3	none
CCn1c(N)c(C(N)=O)sc1=S	HIV RNase H inh-1 70.3 | HIV RNase H inh-2 inactive
N#CCc1ccc(C(=O)c2ccccc2F)s1	none (no result: HIV RNase H inh-1)
CC(=O)Nc1ccc(N2C(C(C)=O)=NN(c3ccc(Cl)cc3)C2c2sccc2C)cc1 (stereo unspecified)	none (no result: HIV RNase H inh-1)
Cc1ccc(N2C(=O)CC(Sc3nc4ccccc4o3)C2=O)cc1Cl (stereo unspecified)	none (no result: HIV RNase H inh-1)
CCOC(=O)c1sc(NC(=O)C(CC)Sc2nnc3c4ccccc4n(CC)c3n2)nc1C (stereo unspecified)	none (no result: RmlCD inh mix)
Cc1cc(=O)[nH]c(SCC(=O)C23CC4CC(CC(C4)C2)C3)c1C#N	HIV RNase H inh-1 61.4 | HIV RNase H inh-2 inactive
N#CCCNc1ccc(OCCC#N)cc1	none
Cc1ccc(C2CC(=O)Nc3cc4c(cc32)OCO4)o1 (stereo unspecified)	none (no result: HIV RNase H inh-1)
CC(C)C(c1nnnn1Cc1ccccc1)N(CCCO)Cc1cc2cc3c(cc2[nH]c1=O)OCO3 (stereo unspecified)	HIV RNase H inh-1 89 | HIV RNase H inh-2 inactive
CC(C)c1ccc(O)c(NC(=O)c2cccnc2)c1	none (no result: HIV RNase H inh-1)
CC(C)CCNC(=O)C1CC2Cn3c(nc4cc(Cl)c(Cl)cc43)C2N1C (stereo unspecified)	none (no result: HIV RNase H inh-1)
O=c1cc(-c2ccccc2)c2ccc(O)c(CN3CCCCC3)c2o1	none
CCCCn1c(SCC(=O)OCC)nc2c1c(=O)[nH]c(=O)n2C	HIV RNase H inh-1 68 | HIV RNase H inh-2 64
CCOC(=O)c1c(NC(=O)c2ccc(-n3cnnn3)cc2)sc2c1CCCC2	HIV RNase H inh-1 86 (no result: RmlCD inh mix) | HIV RNase H inh-2 96
O=C(NC1CCCCC1)c1sc(=S)n2c1[nH]c(=O)c1ccccc12	HIV RNase H inh-1 74.0 | HIV RNase H inh-2 58.5
COC(=O)CN1C(=O)C(O)(CC(=O)c2ccc(C)cc2)c2ccccc21 (stereo unspecified)	HIV RNase H inh-1 54 | HIV RNase H inh-2 inactive
COC(=O)CNC(=O)/C=C/c1ccc(OC)cc1	none (no result: HIV RNase H inh-1)
Cc1cc(C(=O)O)c2ccccc2n1	none (no result: HIV RNase H inh-1)
COc1cc(N=c2ssnc2Cl)cc(OC)c1OC	HIV RNase H inh-1 91 | HIV RNase H inh-2 76
COc1ccc(-c2c(-c3ccsc3)oc3ccc(N4CCOCC4)cc23)cc1	none (no result: HIV RNase H inh-1)
COc1ccc2nc(SCC(=O)Nc3c(C)cccc3C)[nH]c2c1	none (no result: HIV RNase H inh-1)
CCNC(=O)c1sc(=S)n(-c2ccc(C)cc2)c1N	none (no result: HIV RNase H inh-1)
COc1ccccc1OCCC(=O)OCC(=O)Nc1ncc(Cl)cc1Cl	none
CCOc1ncccc1C(=O)OCc1cc(=O)n2c(n1)sc1ccccc12	none (no result: RmlCD inh mix)
CCc1ccccc1NC(=O)CN1C(=O)C2CCCN2c2ncc(Cl)cc21 (stereo unspecified)	none
CCOC(=O)C1CCCN(C(=O)Cn2sc3nc(C)cc(C)c3c2=O)C1 (stereo unspecified)	HIV RNase H inh-1 85 | HIV RNase H inh-2 51
COc1cc(C(=O)NCCOc2cccc(C)c2)c(Br)c(OC)c1OC	none (no result: HIV RNase H inh-1)
CCN1CCN(c2nc(C)nc3c2sc(=S)n3C)CC1	HIV RNase H inh-1 90.2 | HIV RNase H inh-2 64.7
OCCN(CCO)c1ncnc2c1sc1nc(N3CCOCC3)c3c(c12)CCCC3	none
COc1ccc2nc(S(=O)Cc3ncc(C)c(OC)c3C)[nH]c2c1 (stereo unspecified)	HIV RNase H inh-1 76 | HIV RNase H inh-2 inactive
Cc1nn(C(C)C(=O)NCc2ccccc2Cl)c(=O)c2c1sc1ccccc12 (stereo unspecified)	none (no result: HIV RNase H inh-1)
Cc1ccc(NC(=O)CSc2nnc(-c3ccc(S(=O)(=O)N4CCCC4)cc3)o2)cc1C	HIV RNase H inh-1 70 | HIV RNase H inh-2 69
Nc1nc(SCC(=O)Nc2ccccc2Sc2ccccc2)n[nH]1	none (no result: HIV RNase H inh-1)
CCc1nnc(NC(=O)CSc2nc(-c3ccc(OC)cc3)ns2)s1	none
CC(NCc1ccc(N(C)C)cc1)C1CC2CCC1C2 (stereo unspecified)	none (no result: HIV RNase H inh-1)
Cc1ccc(-c2cc(C(=O)Nc3cc(C)ccc3C)[nH]n2)c(O)c1	none
CCOC(=O)Cc1csc(-n2sc3ccccc3c2=O)n1	HIV RNase H inh-1 97.2 | HIV RNase H inh-2 67.0
CCOc1cc(S(=O)(=O)NCCc2cccc(C)c2)c(OCC)cc1-n1cnnn1	none
Cc1nnc(N(C)C(=O)c2cccnc2)s1	none
O=C(CSc1ncc(-c2ccccc2)n1C1CCCC1)N1CCc2ccccc21	none (no result: HIV RNase H inh-1)
CC(C)OC(=O)c1nn2c(C(F)(F)F)cc(-c3ccc(Br)o3)nc2c1Br	HIV RNase H inh-1 66 | HIV RNase H inh-2 inactive
COc1ccc(NCc2cc3cc(OC)ccc3[nH]c2=O)cc1	HIV RNase H inh-1 56 | HIV RNase H inh-2 inactive
Cc1cc(C)cc(NC(=O)CSc2nc(N)c(NC(=O)c3cccs3)c(=O)[nH]2)c1	none (no result: HIV RNase H inh-1)
Cc1sc(-n2c(C)ccc2C)c(C#N)c1C	HIV RNase H inh-1 65 | HIV RNase H inh-2 inconclusive
Cc1ccc(NC(=O)c2cc(NC(=O)c3ccco3)ccc2N2CCCCC2)cc1	HIV RNase H inh-1 58 | HIV RNase H inh-2 inactive
CCc1cccc(CC)c1NC(=O)C1CC(=O)N(c2ccc3c(c2)OCCO3)C1 (stereo unspecified)	none (no result: HIV RNase H inh-1)
S=C(Nc1ccccn1)c1ccccn1	HIV RNase H inh-1 73 | HIV RNase H inh-2 68
CCn1c2ccccc2c2cc(/C=N/n3cnnc3)ccc21	none
COC/C=C/C1=CC2=CC(=O)C(C)(OC(=O)c3cnc4ccccc4n3)C(=O)C2=CN1c1cccc(C#N)c1 (stereo unspecified)	none (no result: HIV RNase H inh-1)
Cc1cc(OCC(=O)Nc2ccc(F)c(F)c2)nc(C(C)C)n1	none (no result: HIV RNase H inh-1)
COc1ccc(OC)c(NC(=O)c2cc(-c3ccc(C)cc3O)n[nH]2)c1	HIV RNase H inh-1 76 | HIV RNase H inh-2 inactive
CCOC(=O)c1c(NC(=O)c2nn(CC)cc2Br)sc(C)c1C	HIV RNase H inh-1 94 | HIV RNase H inh-2 inactive
Cc1cnc(C(=O)Nc2ccc(F)c(F)c2)cn1	HIV RNase H inh-1 50.8 | HIV RNase H inh-2 inactive
CCNC(=O)n1nccc1C(C)Oc1cccc(C(F)(F)F)c1 (stereo unspecified)	none (no result: HIV RNase H inh-1)
Cn1nc(C(F)(F)F)c(C(=O)Nc2cccc(Cl)c2)c1Cl	none (no result: HIV RNase H inh-1)
Cc1cc2n(n1)C(c1ccsc1)Nc1ccccc1-2 (stereo unspecified)	none
Cc1ccc(-c2nnn(CC(=O)Nc3ccc4nn(-c5ccccc5)nc4c3)n2)o1	HIV RNase H inh-1 76 (no result: RmlCD inh mix) | HIV RNase H inh-2 inconclusive
CCN(CC)c1ccc(CC2C(=O)N(C)C(=O)N(C)C2=O)cc1	none (no result: RmlCD inh mix)
Cc1nn(-c2ccccc2)c(=S)n1-c1ccccc1	none
O=C1CC(Sc2nnc(-c3ccccc3)o2)C(=O)N1c1ccccc1 (stereo unspecified)	HIV RNase H inh-1 52 | HIV RNase H inh-2 inactive
CCCCCC(=O)Nc1cccc(C2=NOC3(C2)C[C@@H](C(N)=O)N(C(=O)c2ccc(Cl)cc2)C3)c1 (stereo partly specified)	none (no result: HIV RNase H inh-1)
COc1ccc(-c2nsc(SCC(=O)Nc3cc(C)on3)n2)cc1	HIV RNase H inh-1 83.6 | HIV RNase H inh-2 61.3
CCOC(=O)C[C@H]1c2cc(F)ccc2S(=O)(=O)N1C1CCCC1	none (no result: HIV RNase H inh-1)
Cc1ccc(/C=N/NC(=O)CC2N=C(Cc3ccccc3)NNC2=O)cc1 (stereo unspecified)	none (no result: HIV RNase H inh-1)
O=C(Cn1c(=O)oc2cc(S(=O)(=O)N3CCCC3)ccc21)NC1CCCc2ccccc21 (stereo unspecified)	HIV RNase H inh-1 65 (no result: RmlCD inh mix) | HIV RNase H inh-2 76
COCCCn1c(C2CCCCC2)nc2oc3cc(OC)ccc3c(=O)c2c1=O	none
CC(C)(C)NC(=O)Cc1ccc(S(=O)(=O)N2CCCC2)s1	none (no result: HIV RNase H inh-1)
Clc1ccccc1-c1nn2c(COc3ccccc3)nnc2s1	none
CNC(=O)[C@@H]1C[C@H]1[C@@H](NC(=O)CNC(=O)OCc1ccccc1)c1ccccc1	none (no result: HIV RNase H inh-1)
